Results filed as inconclusive are left out. A call without a number means that no potency is given here. Active and inactive are the calls of the source. Unless noted, calls come from the whole dose curve; as a rule, active = well fitted curve in the direction sought with a large enough effect; inconclusive = small, poorly fitted or top-dose-only effect, or another doubt; inactive = no such curve, though single readings can be large; an effect the other way counts as inactive or inconclusive.
Assays:
[1] = qHTS assay for measurement of the activity of small molecule inhibitors on Zika virus induced Caspase-3 activity in human iPSC derived neural progenitor cells (hNPCs) (AID 1224857); note: nearly all actives have a fitted effect of over 65% in size
Procedure, shortened: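 In medium with heparin 2 ug/ml and cyclopamine 2 uM, hNPCs (350 cells/well) received compound for one hour and then Zika virus at 2 FFU/cell; caspase activity was measured by Caspase-Glo 3/7 luminescence 6 h post-infection.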

[2] = qHTS assay for measurement of the activity of small molecule inhibitors on Zika virus induced Caspase-3 activity in human astrocytoma cells (AID 1224859)
Procedure, shortened: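 A cell-based luminescent caspase-3/7 assay used SNB-19 cells infected with ZIKV (2 FFU/cell) for 6 h following 1 h compound pretreatment.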

[3] = P-glycoprotein substrates identified in KB-3-1 adenocarcinoma cell line, qHTS therapeutic library screen (AID 1346986); note: nearly all actives have a fitted effect of over 60% in size;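 note: potency is the fitted concentration of half-maximal effect; potency is for cytotoxicity meaning loss of cell viability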
Procedure, shortened: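 KB-3-1 parental and colchicine-selected P-gp-overexpressing KB-8-5-11 cells (colchicine omitted during assay), 500 cells/well, dosed in dose-response for 72 h at 37 °C; CellTiter-Glo luminescence. Cytotoxic: curve class -1.1 to -2.4, max response >50%, AC50 < 10 uM.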

[4] = P-glycoprotein substrates identified in KB-8-5-11 adenocarcinoma cell line, qHTS therapeutic library screen (AID 1346987); note: nearly all actives have a fitted effect of over 65% in size; note: potency is the fitted concentration of half-maximal effect
Procedure, shortened: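 KB-8-5-11, a colchicine-selected P-gp-overexpressing KB-3-1 subline, was grown without colchicine for the assay. Cells were seeded at 500 cells/well, dosed in concentration-response and incubated 72 h at 37 degree C, 5% CO2. Viability was read by CellTiter-Glo luminescence.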

[5] = NS1 protein of Zika virus - qHTS assay to identify small molecule inhibitors in human HEK 293 cells (AID 1347053); note: series mostly up to about 46 µM; nearly all actives have a fitted effect of over 55% in size
Procedure, shortened: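 Inhibition of NS1 expression was scored in HEK 293 cells given compound 1 h ahead of MR766 virus (MOI = 0.5). Following 24 h at 37 C, two anti-NS1 antibodies generated a TR-FRET signal, scaled between uninfected and infected controls.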

[6] = qHTS of pediatric cancer cell lines to identify multiple opportunities for drug repurposing: Primary screen for TC32 cells (AID 1347089); note: nearly all actives have a fitted effect of over 60% in size; note: potency is the fitted concentration of half-maximal effect
Procedure, shortened: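 Luminescent CellTiter-Glo read-out of metabolically active TC32 cells after 48 h compound exposure. Primary: MIPE 11-point, 0.78 nM–46 µM; NPC 8-point, 0.59 nM–46 µM. Confirmatory: 11-point dilutions.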

[7] = qHTS of pediatric cancer cell lines to identify multiple opportunities for drug repurposing: Primary screen for DAOY cells (AID 1347090); note: series mostly up to about 46 µM; nearly all actives have a fitted effect of over 55% in size
Procedure, shortened: (§1)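 Viability measured as metabolically active cells via CellTiter-Glo luminescence following 48 hours of compound exposure, 11-point dilutions in confirmatory testing. 500-1,000 cells/well plated 5 hours before dosing; controls were DMSO and 2.3 µM bortezomib.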

[8] = qHTS of pediatric cancer cell lines to identify multiple opportunities for drug repurposing: Primary screen for A673 cells (AID 1347092); note: nearly all actives have a fitted effect of over 45% in size; note: potency is the fitted concentration of half-maximal effect
Procedure, shortened: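 A673 cells (500-1,000 cells/well in growth media) were pre-incubated 5 h at 37 degrees C, then exposed to compounds for 48 h. Viability was read as CellTiter-Glo luminescence; concentration-response curves came directly from the primary screen.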

[9] = qHTS of pediatric cancer cell lines to identify multiple opportunities for drug repurposing: Primary screen for SK-N-MC cells (AID 1347093); note: potency is the fitted concentration of half-maximal effect
Procedure, shortened: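 Metabolically active cells were quantified by ATP-dependent luminescence (CellTiter-Glo, 15 min at room temperature) following 48 h treatment. Cells had been plated at 500-1,000 per well and settled for 5 h beforehand.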

[10] = qHTS of pediatric cancer cell lines to identify multiple opportunities for drug repurposing: Primary screen for BT-37 cells (AID 1347094); note: series mostly up to about 57 µM
Procedure, shortened: (§2)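 Primary screen of approved and investigational compounds on cells in growth media at 37 degrees C, 5% CO2. MIPE set at 11-point and NPC set at 8-point dilutions; viability scored by ATP-based luminescence at 48 hours.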

[11] = qHTS of pediatric cancer cell lines to identify multiple opportunities for drug repurposing: Primary screen for NB-EBc1 cells (AID 1347095)
Procedure, shortened: as §2

[12] = qHTS of pediatric cancer cell lines to identify multiple opportunities for drug repurposing: Primary screen for U-2 OS cells (AID 1347096); note: nearly all actives have a fitted effect of over 50% in size; note: potency is the fitted concentration of half-maximal effect
Procedure, shortened: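 Viability after 48 h compound treatment at 37C, 500-1,000 cells/well, read as ATP luminescence with CellTiter-Glo. Primary screens used 11-point (MIPE, 0.78 nM-46 µM) or 8-point (NPC, 0.59 nM-46 µM) final concentrations; follow-up screens used 11-point dilutions.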

[13] = qHTS of pediatric cancer cell lines to identify multiple opportunities for drug repurposing: Primary screen for SJ-GBM2 cells (AID 1347091)
Procedure, shortened: as §1

[14] = Natriuretic polypeptide receptor (hNpr1) antagonism - Pilot counterscreen GloSensor control cell line (AID 1347045; calls by dose curve; note: series mostly up to about 38 µM)
Procedure, shortened: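 HEK293 cGMP GloSensor cells preloaded 2 h with 2% GloSensor reagent, then compound 30 min before baseline luminescence read. Stimulated with 50 uM sodium nitroprusside, 20 min at room temperature, then read again; counterscreen for Npr1 antagonism.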

[15] = molecular target: Atrial natriuretic peptide receptor 1 (Homo sapiens) (UniProt P16066); assay: Natriuretic polypeptide receptor (hNpr1) antagonism - Pilot screen (AID 1347049; calls by dose curve;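 note: agonist-evoked cGMP luminescence read 20 min after hNppA addition; series mostly up to about 58 µM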)
Procedure, shortened: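 HEK293 cells expressing hNpr1 and GloSensor cGMP luciferase, 1500/well, loaded with 2% GloSensor reagent 2 h, compound 30 min at room temperature; luminescence read before and 20 min after 0.1 nM hNppA stimulation.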

[16] = molecular target: Atrial natriuretic peptide receptor 2 (Homo sapiens) (UniProt P20594); assay: Natriuretic polypeptide receptor (hNpr2) antagonism - Pilot subtype selectivity assay (AID 1347050; calls by dose curve)
Procedure, shortened: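 HEK293 cells expressing hNpr2 and a GloSensor cGMP luciferase sensor, 1500/well, preloaded 2 h with 2% GloSensor reagent, compound 30 min, then 1 nM hNppC for 20 min. Antagonism from luminescence after versus baseline pre-read; LOPAC in 1:5 titrations.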

[17] = molecular target: T1, Tyrosine-protein phosphatase non-receptor type substrate 1 (Homo sapiens) + Leukocyte surface antigen CD47 (Homo sapiens) (UniProt P78324+Q08722); assay: CD47-SIRPalpha protein protein interaction - LANCE assay qHTS validation (AID 1347057; active = well fitted curve in the direction sought with a large enough effect in the signal ratio, with a control signal flat, not every such curve was filed as active; the % refers to the signal ratio; note: series mostly up to about 38 µM)
Procedure, shortened: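 First, His-tagged CD47 and Eu-labelled anti-His antibody met the compound for 30 min; next, site-specifically biotinylated SIRPalpha was added for 30 min; finally streptavidin-APC was added before reading the TR-FRET ratio.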

[18] = molecular target: T1, Tyrosine-protein phosphatase non-receptor type substrate 1 (Homo sapiens) + Leukocyte surface antigen CD47 (Homo sapiens); assay: CD47-SIRPalpha protein protein interaction - HTRF assay qHTS validation (AID 1347058; active = well fitted curve in the direction sought with a large enough effect in the signal ratio, not every such curve was filed as active; the % refers to the signal ratio;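 note: recombinant soluble extracellular CD47 with His tag and biotinylated SIRPalpha domains; series mostly up to about 38 µM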)
Procedure, shortened: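 TR-FRET read (Ch1/Ch2 ratio) of soluble extracellular CD47 and Avi-biotinylated SIRPalpha domains in PBS pH 7.4 with 0.05% IGEPAL; 7-point compound titration. Sequential 30 min room-temperature steps; non-biotinylated SIRPalpha as control inhibitor.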

[19] = molecular target: T1, Tyrosine-protein phosphatase non-receptor type substrate 1 (Homo sapiens) + Leukocyte surface antigen CD47 (Homo sapiens); assay: CD47-SIRPalpha protein protein interaction - Alpha assay qHTS validation (AID 1347059);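 note: bead proximity luminescence from CD47 binding SIRPalpha after compound preincubation with SIRPalpha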
Procedure, shortened: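 Biotinylated Avi-tagged SIRPalpha (25 nM) preincubated 30 min with compound, then His-tagged CD47 (12.5 nM) added 30 min; AlphaScreen with Ni-NTA acceptor and streptavidin donor beads. PBS pH 7.4, 0.05% IGEPAL, room temperature; 7-point titrations.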

[20] = molecular target: Parathyroid hormone/parathyroid hormone-related peptide receptor (Homo sapiens) (UniProt Q03431); assay: qHTS for PTHR1 Agonists: Optimization Screen against the NCGC LOPAC library (AID 1347079);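 note: GloSensor cAMP luminescence in HEK-293 GP2 cells expressing human PTHR1 with IBMX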
Procedure, shortened: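 Agonist readout: GloSensor cAMP luminescence, read after 15 min at room temperature. HEK-293-derived GP2 line carries PTHR1; compounds tested as a titration for 1 hr at 37C in presence of IBMX. M-PTH (1-15) served as control.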

Sequence of Parathyroid hormone/parathyroid hormone-related peptide receptor (Homo sapiens) (Q03431 whole entry, looked up): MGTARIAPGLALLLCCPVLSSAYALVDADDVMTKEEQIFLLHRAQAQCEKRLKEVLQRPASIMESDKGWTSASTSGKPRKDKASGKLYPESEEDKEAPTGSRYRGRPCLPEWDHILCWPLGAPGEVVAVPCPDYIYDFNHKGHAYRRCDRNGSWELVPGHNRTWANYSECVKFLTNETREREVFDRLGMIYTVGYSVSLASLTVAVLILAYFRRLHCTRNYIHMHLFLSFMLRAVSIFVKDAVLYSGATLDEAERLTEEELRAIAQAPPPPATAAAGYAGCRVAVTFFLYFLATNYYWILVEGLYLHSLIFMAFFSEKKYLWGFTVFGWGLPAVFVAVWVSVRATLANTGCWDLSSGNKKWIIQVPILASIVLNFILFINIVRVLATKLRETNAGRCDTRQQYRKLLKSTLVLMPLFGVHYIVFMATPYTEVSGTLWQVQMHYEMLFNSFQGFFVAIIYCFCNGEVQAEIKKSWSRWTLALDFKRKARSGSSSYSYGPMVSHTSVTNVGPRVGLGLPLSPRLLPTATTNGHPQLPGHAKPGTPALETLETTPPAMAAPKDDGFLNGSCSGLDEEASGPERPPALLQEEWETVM
Sequence of Atrial natriuretic peptide receptor 1 (Homo sapiens) (P16066 whole entry, looked up): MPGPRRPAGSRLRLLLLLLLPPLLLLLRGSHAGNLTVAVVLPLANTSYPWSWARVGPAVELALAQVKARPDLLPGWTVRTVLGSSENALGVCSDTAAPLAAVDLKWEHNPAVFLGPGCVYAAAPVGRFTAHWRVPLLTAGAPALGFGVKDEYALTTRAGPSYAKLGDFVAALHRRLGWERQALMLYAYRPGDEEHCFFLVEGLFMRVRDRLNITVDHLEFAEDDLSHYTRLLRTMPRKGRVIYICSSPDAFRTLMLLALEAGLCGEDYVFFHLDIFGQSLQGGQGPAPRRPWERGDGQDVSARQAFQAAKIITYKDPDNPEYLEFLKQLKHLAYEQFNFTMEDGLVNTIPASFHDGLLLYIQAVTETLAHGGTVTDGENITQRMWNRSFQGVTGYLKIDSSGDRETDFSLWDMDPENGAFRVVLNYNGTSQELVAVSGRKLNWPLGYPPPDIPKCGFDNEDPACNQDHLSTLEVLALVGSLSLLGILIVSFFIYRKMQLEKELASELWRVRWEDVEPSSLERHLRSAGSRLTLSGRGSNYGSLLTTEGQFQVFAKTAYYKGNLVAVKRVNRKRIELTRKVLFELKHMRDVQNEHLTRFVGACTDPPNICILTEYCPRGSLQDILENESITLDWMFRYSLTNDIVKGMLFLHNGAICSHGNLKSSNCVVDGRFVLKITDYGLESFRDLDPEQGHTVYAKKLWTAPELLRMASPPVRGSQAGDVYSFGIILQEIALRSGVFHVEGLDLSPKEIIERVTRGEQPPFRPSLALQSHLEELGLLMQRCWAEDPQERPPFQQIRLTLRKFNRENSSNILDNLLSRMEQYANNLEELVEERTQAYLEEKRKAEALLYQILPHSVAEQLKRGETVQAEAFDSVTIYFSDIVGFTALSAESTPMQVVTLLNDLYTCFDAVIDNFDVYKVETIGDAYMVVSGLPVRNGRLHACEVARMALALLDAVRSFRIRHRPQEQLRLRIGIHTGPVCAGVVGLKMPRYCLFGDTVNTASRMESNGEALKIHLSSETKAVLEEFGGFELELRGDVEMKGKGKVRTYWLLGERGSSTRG
T1 sequence (P78324 whole entry, looked up): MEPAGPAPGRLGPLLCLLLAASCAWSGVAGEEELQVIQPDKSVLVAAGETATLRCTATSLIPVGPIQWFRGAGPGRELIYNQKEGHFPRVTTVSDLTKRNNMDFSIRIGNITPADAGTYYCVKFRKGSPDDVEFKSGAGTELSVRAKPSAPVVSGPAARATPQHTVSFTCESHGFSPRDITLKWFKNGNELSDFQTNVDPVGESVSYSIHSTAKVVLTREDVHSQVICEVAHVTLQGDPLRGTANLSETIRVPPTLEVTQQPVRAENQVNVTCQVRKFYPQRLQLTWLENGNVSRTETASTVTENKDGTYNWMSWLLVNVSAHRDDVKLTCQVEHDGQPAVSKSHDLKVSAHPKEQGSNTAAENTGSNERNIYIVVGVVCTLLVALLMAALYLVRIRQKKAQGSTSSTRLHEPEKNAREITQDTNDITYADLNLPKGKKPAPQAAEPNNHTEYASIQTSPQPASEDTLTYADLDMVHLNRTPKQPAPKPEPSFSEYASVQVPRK
T1 sequence (Q08722 whole entry, looked up): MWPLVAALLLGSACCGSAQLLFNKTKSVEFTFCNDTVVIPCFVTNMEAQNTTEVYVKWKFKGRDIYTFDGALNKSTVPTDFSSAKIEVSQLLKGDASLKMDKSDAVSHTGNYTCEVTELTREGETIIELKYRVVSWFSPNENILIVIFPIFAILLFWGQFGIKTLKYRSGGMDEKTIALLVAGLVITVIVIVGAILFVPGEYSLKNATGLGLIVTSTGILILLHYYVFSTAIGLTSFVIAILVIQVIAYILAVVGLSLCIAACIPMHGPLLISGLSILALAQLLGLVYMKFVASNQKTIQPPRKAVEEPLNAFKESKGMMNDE
Sequence of Atrial natriuretic peptide receptor 2 (Homo sapiens) (P20594 whole entry, looked up): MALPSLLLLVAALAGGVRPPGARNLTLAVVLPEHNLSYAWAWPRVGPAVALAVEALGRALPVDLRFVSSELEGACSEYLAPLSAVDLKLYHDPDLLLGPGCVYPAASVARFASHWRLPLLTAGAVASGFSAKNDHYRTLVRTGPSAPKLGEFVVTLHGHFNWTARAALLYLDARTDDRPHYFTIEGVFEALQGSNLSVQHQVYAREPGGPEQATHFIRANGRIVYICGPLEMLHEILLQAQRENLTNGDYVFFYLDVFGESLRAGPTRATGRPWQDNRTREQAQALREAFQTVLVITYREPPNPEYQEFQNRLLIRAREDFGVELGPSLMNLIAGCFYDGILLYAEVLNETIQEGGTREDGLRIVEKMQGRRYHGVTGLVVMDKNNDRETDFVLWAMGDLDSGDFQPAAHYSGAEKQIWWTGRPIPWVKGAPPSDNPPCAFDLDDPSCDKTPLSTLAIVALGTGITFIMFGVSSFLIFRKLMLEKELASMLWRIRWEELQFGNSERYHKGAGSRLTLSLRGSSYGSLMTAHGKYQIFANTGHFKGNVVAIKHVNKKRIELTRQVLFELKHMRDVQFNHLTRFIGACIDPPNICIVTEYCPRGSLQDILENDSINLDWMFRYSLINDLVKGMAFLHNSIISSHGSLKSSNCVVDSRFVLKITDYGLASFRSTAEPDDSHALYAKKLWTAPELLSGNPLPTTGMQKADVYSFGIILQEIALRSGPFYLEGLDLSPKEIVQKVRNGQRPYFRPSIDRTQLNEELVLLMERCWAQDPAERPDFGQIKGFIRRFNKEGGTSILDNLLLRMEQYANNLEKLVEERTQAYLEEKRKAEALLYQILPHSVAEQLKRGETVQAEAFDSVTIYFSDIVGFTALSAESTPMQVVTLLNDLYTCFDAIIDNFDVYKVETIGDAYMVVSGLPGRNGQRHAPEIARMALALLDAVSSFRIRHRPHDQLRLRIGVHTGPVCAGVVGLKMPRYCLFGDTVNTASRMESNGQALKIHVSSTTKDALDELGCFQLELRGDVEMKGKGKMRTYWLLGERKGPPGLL

Structure (SMILES) | Potency [1] | outcome [2] | Potency [3] | Potency [4] | Potency [5] | Potency [6] | Potency [7] | Potency [8] | Potency [9] | Potency [10] | Potency [11] | Potency [12] | Potency [13] | Potency [14] | Potency [15] | Potency [16] | outcome [17] | outcome [18] | Potency [19] | outcome [20]
CCCCC(O)/C=C(C)/C=C/C=C/C(=O)N1CCCC1=O (stereo not given) | inactive | inactive | inactive | inactive | inactive | inactive | inactive | inactive | inactive | inactive | inactive | inactive |  |  |  |  |  |  |  | 
Cc1ccc(O)cc1 | inactive | inactive |  | inactive | inactive | inactive | inactive | inactive | inactive | inactive | inactive | inactive | inactive |  |  |  |  |  |  | 
CCCCCOc1ccc(C2SC(=O)NC2=O)cc1OCC (stereo not given) | inactive | inactive | inactive | inactive |  | inactive | inactive | inactive | inactive | inactive |  | inactive | inactive |  |  |  |  |  |  | 
CCN1C(=O)c2ccccc2C1Nc1ccc(OCCN2CCCCC2)cc1 (stereo not given) | inactive | inactive | inactive |  | inactive | inactive | inactive | inactive | inactive | inactive | inactive | inactive | inactive |  |  |  |  |  |  | 
CC(C(=O)O)c1ccc(/C=C2\CCCCC2=O)cc1 (stereo not given) | inactive | inactive | inactive | inactive | inactive | inactive | inactive | inactive | inactive | inactive | inactive | inactive | inactive |  |  |  |  |  |  | 
CCOC(=O)c1ccc(NC(=O)CN2CCCCC2)cc1 | inactive | inactive | inactive |  | inactive | inactive | inactive | inactive | inactive | inactive | inactive | inactive | inactive |  |  |  |  |  |  | 
CCOC(=O)c1ccc(OCCN2C[C@H](O)[C@@H](O)[C@H](O)[C@H]2CO)cc1 | inactive | inactive | inactive | inactive | inactive | inactive |  | inactive | inactive | inactive | inactive | inactive | inactive |  |  |  |  |  |  | 
COc1cc(C(=O)OC(COCCC(C)C)CN2CCOCC2)cc(OC)c1OC (stereo not given) | inactive | inactive | inactive | inactive | inactive | inactive | inactive | inactive | inactive | inactive | inactive | inactive | inactive |  |  |  |  |  |  | 
CC(C)=CCNc1ncnc2c1ncn2[C@@H]1O[C@H](CO)[C@@H](O)[C@H]1O | inactive | inactive | 5.8 µM (active) | 5.8 µM (active) | inactive | 5.92 µM (active) |  | 2.66 µM (active) | 3.76 µM (active) |  |  | 21.1 µM (active) |  |  |  |  |  |  |  | 
COc1ccccc1N1CCN(CCN2C(=O)CC3(CCCC3)CC2=O)CC1 | inactive | inactive |  | inactive | inactive |  |  |  |  |  |  |  |  | inactive | inactive | inactive | inactive | inactive | inactive | inactive
COC(=O)C1=CO[C@@H](O)[C@@H]2C(CO)=CC[C@H]12 | inactive | inactive |  | inactive |  |  |  |  |  |  |  |  |  | inactive | inactive | inactive | inactive | inactive | inactive | inactive
C=CC[N+]1([C@H]2C[C@H]3[C@@H]4CC[C@H]5C[C@H](OC(C)=O)[C@@H](N6CCCCC6)C[C@]5(C)[C@H]4CC[C@]3(C)[C@H]2OC(=O)CC)CCCCC1 | inactive | inactive | inactive | inactive | inactive |  |  | inactive | inactive |  |  | inactive | inactive |  |  |  |  |  |  | 
OC[C@]1(O)OC[C@@H](O)[C@H](O)[C@@H]1O | inactive | inactive |  | inactive | inactive | inactive | inactive | inactive | inactive | inactive | inactive |  | inactive |  |  |  |  |  |  | 
CC(NCCC(c1ccccc1)c1ccccc1)c1ccccc1 (stereo not given) | inactive | inactive |  | 16.4 µM (active) |  |  |  |  |  |  |  |  |  |  |  |  |  |  |  | 
O=S(=O)(O)c1ccc2nc(-c3ccccc3)[nH]c2c1 | inactive | inactive |  | inactive | inactive | inactive |  |  |  |  |  |  |  |  |  |  |  |  |  | 
Nc1ncnc2n[nH]c(Nc3ccc(F)cc3)c12 | inactive | inactive | inactive | inactive | inactive |  |  |  |  |  |  |  |  | inactive | inactive | inactive | inactive | inactive | inactive | inactive
CC(=O)N[C@@H](CCC(N)=O)C(=O)O | inactive | inactive |  | inactive | inactive | inactive | inactive | inactive | inactive | inactive | inactive | inactive | inactive |  |  |  |  |  |  | 
OCc1cccnc1 | inactive | inactive |  | inactive | inactive | inactive | inactive | inactive | inactive | inactive | inactive | inactive | inactive |  |  |  |  |  |  | 
C[C@H]1NCc2cc(-c3ccc4c(=O)c(C(=O)O)cn(C5CC5)c4c3OC(F)F)ccc21 | inactive | inactive |  | inactive | inactive | inactive | inactive | inactive | inactive | inactive | inactive | inactive | inactive |  |  |  |  |  |  | 
Brc1ccccc1-c1ccccc1 | inactive | inactive |  | inactive | inactive | inactive | inactive | inactive | inactive | inactive | inactive | inactive | inactive |  |  |  |  |  |  | 

Source: PubChem BioAssay (NCATS)
